Experimental data taken from the supplement of paper PMC10720658.
± gives the standard deviation of the averaged measurements.

What follows are compounds tested on AEK1 (Tb927.3.2440) (assay: percent reduction in TR-FRET probe signal relative to DMSO control; higher = stronger displacement of ATP-site probe (binding)). Details: 1 µM; incubation time 1 h.

Structure (SMILES) | percent reduction in TR-FRET probe signal [%]
Cn1c(=O)c(F)c(Nc2ccc(I)cc2F)c2c(=O)n(C[C@@H](O)CO)cnc21 | 10.1 ± 14
Cl.N=C(N)NC(=N)NCCc1ccccc1 [Phenformin HCl] | 12.1 ± 8.3
C[C@H](Nc1ncnc2nc[nH]c12)c1cc2cccc(Cl)c2c(=O)n1-c1ccccc1 | -9.85 ± 5.9
CNC(=O)c1cc(Oc2ccc(NC(=O)Nc3ccc(Cl)c(C(F)(F)F)c3)c(F)c2)ccn1 [Regorafenib (BAY 73-4506)] | 11.5 ± 5.7
CO[C@H]1CC[C@H](N2C(=O)CNc3ncc(-c4ccc(C(C)(C)O)nc4)nc32)CC1 | -4.45 ± 1.6
CCS(=O)(=O)c1cccc(-c2cc(C(=O)NC3CCN(C)CC3)c(C)c3[nH]c4ncc(C)cc4c23)c1 | 79.9 ± 8.1
